The results in this text go back to PubChem BioAssay (EPA / NIEHS).

Several values for one entry are separate records, joined by “and”; a condition that tells them apart may be missing. Equal entries are not always repeated. Inconclusive results are not listed. Activity calls are given as the source filed them. The calls were made as follows: active = hit-call score of the fitted dose curve at least 0.9, where 1 is the maximum; inconclusive = response in the unintended direction; inactive = score below 0.9.

human Vascular Endothelial Growth Factor Receptor 3 (VEGFR3), FLT4 (gene 2324), sequence (P35916 whole entry, looked up): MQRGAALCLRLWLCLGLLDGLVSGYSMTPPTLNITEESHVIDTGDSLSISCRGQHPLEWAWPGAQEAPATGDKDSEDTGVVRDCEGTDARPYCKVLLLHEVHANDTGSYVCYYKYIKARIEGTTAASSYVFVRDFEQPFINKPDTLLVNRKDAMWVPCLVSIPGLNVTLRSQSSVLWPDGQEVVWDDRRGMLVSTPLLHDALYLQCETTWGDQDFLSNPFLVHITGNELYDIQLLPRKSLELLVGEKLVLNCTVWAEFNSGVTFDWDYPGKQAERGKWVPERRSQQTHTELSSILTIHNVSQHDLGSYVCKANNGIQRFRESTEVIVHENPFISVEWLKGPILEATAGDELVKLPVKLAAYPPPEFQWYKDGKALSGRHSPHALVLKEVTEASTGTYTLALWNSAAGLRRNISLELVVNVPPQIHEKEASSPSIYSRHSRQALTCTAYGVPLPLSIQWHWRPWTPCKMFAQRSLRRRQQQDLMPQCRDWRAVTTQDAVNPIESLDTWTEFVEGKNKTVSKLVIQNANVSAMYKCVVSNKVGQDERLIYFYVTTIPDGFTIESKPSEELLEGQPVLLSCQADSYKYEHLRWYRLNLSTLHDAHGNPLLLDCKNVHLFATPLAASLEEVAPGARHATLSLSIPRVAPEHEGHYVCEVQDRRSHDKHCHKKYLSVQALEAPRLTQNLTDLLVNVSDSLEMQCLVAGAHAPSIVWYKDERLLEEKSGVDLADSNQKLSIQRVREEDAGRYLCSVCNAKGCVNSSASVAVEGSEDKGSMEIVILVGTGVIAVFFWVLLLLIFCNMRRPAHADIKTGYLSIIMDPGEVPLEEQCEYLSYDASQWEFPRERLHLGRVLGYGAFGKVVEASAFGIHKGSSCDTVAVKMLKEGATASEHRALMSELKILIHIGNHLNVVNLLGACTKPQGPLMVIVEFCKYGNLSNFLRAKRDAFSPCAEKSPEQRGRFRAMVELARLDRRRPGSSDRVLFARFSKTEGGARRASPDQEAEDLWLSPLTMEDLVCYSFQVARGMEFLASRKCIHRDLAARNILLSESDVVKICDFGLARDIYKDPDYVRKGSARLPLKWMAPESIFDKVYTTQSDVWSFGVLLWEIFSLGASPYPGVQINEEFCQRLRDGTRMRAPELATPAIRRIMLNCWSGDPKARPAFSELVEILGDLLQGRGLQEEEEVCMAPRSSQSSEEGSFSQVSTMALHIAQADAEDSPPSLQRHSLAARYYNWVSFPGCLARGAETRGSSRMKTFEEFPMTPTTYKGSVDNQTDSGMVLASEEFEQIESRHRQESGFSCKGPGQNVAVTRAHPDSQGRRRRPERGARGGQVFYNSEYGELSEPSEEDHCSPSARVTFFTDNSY
rat Acetylcholinesterase (AChE), Ache (gene 83817), sequence (P37136 whole entry, looked up): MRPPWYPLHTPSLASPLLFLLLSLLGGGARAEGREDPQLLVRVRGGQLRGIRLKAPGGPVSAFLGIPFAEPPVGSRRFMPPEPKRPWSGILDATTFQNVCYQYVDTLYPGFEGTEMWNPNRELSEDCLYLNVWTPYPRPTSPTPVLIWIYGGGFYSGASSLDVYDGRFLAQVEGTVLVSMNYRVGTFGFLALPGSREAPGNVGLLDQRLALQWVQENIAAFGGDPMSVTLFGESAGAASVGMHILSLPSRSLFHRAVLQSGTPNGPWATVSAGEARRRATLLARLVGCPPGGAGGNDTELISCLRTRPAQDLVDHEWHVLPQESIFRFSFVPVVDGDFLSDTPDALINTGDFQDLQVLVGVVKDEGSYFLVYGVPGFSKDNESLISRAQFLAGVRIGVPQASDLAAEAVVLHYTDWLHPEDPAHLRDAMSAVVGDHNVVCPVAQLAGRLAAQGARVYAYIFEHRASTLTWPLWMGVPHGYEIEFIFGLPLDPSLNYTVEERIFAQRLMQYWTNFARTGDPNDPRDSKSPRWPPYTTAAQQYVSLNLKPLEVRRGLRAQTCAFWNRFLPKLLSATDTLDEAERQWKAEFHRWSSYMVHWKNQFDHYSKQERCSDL

The first test addresses human Vascular Endothelial Growth Factor Receptor 3 (VEGFR3), FLT4 (gene 2324) (UniProt P35916). Description: NVS_ENZ_hVEGFR3: NovaScreen (NVS) Enzymatic Assay for human Vascular Endothelial Growth Factor Receptor 3 (VEGFR3) (AID 2283229). Summed up: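 Chemicals first run in duplicate at 25 uM, with actives re-tested in concentration series to a top of 50 uM. Recombinant VEGFR3 activity measured after 1 h via fluorescence with mobility-shift product separation; inhibition fitted relative to DMSO.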
For `CCCOc1nn(C(=O)NS(=O)(=O)c2ccccc2C(=O)OC)c(=O)n1C`, the compound was classed as inactive. For the compound `CCC(=NOC/C=C/Cl)C1=C(O)CC(C2CCOCC2)CC1=O` (configuration not stated), the call was inactive. By AC50 is commonly meant the concentration giving half of the maximal activity seen. As to `CN(C)[C@@H]1C(=O)C(C(N)=O)=C(O)[C@@]2(O)C(=O)C3=C(O)c4c(O)cccc4[C@@](C)(O)[C@H]3[C@H](O)[C@@H]12`, the AC50 was 6.44 µM (active) and 3.42 µM (active) and 969 nM (active).

The target of a further test is sheep Cyclooxygenase-2 (Cox2), PTGS2 (gene 443460) (UniProt P79208). Put plainly: NVS_ENZ_oCOX2: NovaScreen (NVS) Enzymatic Assay for sheep Cyclooxygenase-2 (Cox2) (AID 2283231). Here is the method: NVS_ENZ_oCOX2 is a biochemical, single-readout assay that uses extracted gene-proteins from Ovine placenta in a tissue-based cell-free assay. Measurements were taken 0.66 hour after chemical dosing in a 96-well plate.NVS_ENZ_oCOX2 is one of one assay component(s) measured or calculated from the NVS_ENZ_oCOX2 assay. It is designed to make measurements of enzyme activity, a form of enzyme reporter, as detected with absorbance signals by Colorimetric technology.Data from the assay component NVS_ENZ_oCOX2 was analyzed into 1 assay endpoint. This assay endpoint, NVS_ENZ_oCOX2, was analyzed in the positive analysis fitting direction relative to DMSO as the negative control and baseline of activity. Using a type of enzyme reporter, loss-of-signal activity can be used to understand changes in the enzymatic activity as they relate to the gene PTGS2. Furthermore, this assay endpoint can be referred to as a primary readout, because this assay has produced multiple assay endpoints where this one serves a enzymatic activity function. To generalize the intended target to other relatable targets, this assay endpoint is annotated to the oxidoreductase intended target family, where the subfamily is cyclooxygenase.
sheep Cyclooxygenase-2 (Cox2), PTGS2 (gene 443460), sequence (P79208 whole entry, looked up): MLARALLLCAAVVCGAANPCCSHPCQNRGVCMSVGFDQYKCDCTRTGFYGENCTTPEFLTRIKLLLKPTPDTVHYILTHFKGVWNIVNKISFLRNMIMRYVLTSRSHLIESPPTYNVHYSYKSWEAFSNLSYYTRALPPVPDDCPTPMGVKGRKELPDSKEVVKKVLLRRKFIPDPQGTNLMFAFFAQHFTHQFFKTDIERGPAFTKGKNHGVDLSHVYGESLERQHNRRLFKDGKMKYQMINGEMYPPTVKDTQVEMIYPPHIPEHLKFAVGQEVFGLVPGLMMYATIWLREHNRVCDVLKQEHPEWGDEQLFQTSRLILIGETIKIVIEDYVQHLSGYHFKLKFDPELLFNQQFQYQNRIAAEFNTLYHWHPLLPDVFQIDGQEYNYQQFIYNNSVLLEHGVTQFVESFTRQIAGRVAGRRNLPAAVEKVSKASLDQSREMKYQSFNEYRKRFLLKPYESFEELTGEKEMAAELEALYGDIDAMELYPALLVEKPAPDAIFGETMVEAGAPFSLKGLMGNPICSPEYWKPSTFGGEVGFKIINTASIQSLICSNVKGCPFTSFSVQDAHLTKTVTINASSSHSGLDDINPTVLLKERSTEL
Binding assays used specific radioligands (tritiated, iodinated) with non-radioactive competitive displacement ligands in agonist or antagonist protocols (as indicated) and various reference compounds and inhibitors to titrate specific binding to receptors and transporters. Most enzyme assays (CYPs, kinases, phosphatases, proteases, HDACs) used recombinant protein and specific substrates (fluorescence mostly, some colorimetric and radioactive) and inhibitors, followed by a biochemical separation of substrate and product. All assays for the biochemical HTS were initially run in duplicate at a single concentration (10 uM for CYP450 assays and 25 uM for all others). […]
`FC(F)C(F)(F)OCC(Cn1cncn1)c1ccc(Cl)cc1Cl` (configuration not stated): the AC50 was 0.67 µM (active). For `CC[C@H](C)[C@H]1O[C@]2(C=C[C@@H]1C)C[C@@H]1C[C@@H](C/C=C(\C)[C@@H](O[C@H]3C[C@H](OC)[C@@H](O[C@H]4C[C@H](OC)[C@@H](NC)[C@H](C)O4)[C@H](C)O3)[C@@H](C)/C=C/C=C3\CO[C@@H]4[C@H](O)C(C)=C[C@@H](C(=O)O1)[C@]34O)O2`, the half-maximal activity concentration (AC50) is 0.0396 µM (active).

Consider `CN(C)[C@@H]1C(=O)C(C(N)=O)=C(O)[C@@]2(O)C(=O)C3=C(O)c4c(O)cccc4[C@@](C)(O)[C@H]3[C@H](O)[C@@H]12`, for which the AC50 was 1.89 µM (active).

Another test deals with rat Adenylate Cyclase, Forskolin Stimulated, Adcy5 (gene 64532) (UniProt Q04400). Description: NVS_ENZ_rACFSKBinding: NovaScreen (NVS) Enzymatic Assay for rat Adenylate Cyclase, Forskolin Stimulated (AID 2283232). The essentials: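 Chemicals were first tested at 25 uM in duplicate, then hits run as concentration series with top concentration 50 uM. Enzyme source was rat forebrain membranes; radiometric filter read-out after 1 h, referenced to DMSO.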
rat Adenylate Cyclase, Forskolin Stimulated, Adcy5 (gene 64532), sequence (Q04400 whole entry, looked up): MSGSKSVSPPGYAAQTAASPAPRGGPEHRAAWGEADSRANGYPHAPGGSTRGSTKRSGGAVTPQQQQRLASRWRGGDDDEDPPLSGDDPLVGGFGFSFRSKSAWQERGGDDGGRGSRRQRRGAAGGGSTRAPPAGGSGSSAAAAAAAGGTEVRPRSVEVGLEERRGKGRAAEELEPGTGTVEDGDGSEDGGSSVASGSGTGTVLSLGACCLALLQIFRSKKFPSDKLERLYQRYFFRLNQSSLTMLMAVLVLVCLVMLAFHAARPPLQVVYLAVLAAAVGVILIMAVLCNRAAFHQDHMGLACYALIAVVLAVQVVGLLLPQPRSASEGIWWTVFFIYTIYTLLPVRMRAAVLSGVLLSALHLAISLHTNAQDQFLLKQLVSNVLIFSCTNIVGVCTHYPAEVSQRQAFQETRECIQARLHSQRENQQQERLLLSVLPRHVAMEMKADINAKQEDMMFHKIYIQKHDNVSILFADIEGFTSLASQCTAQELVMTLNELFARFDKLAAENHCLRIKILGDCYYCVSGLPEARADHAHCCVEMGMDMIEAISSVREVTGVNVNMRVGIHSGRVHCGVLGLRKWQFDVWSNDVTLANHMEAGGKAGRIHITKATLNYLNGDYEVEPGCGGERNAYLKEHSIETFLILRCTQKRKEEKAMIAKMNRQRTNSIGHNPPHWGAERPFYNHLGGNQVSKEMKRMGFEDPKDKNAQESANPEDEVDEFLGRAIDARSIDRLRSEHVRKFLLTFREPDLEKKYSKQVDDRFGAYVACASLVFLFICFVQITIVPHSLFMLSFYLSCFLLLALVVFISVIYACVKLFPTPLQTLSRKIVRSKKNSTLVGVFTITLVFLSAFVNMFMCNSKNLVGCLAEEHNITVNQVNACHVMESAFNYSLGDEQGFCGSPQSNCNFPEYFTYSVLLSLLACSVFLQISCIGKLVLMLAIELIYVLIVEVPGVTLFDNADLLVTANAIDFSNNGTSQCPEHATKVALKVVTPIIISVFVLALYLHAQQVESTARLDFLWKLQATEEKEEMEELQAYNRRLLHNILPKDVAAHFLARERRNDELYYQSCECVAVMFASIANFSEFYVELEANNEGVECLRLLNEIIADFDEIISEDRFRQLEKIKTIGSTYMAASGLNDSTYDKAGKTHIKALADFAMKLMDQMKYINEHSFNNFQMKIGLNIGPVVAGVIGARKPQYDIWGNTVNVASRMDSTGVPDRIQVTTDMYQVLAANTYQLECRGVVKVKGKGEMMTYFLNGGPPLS
`S=C1NCCN1`: the compound was called inactive. For the compound `N#CSCSC#N`, the AC50 is 25 µM (active). As for `CCOP(=S)(OCC)OC(Cl)C(Cl)(Cl)Cl` (configuration not stated), the call was inactive. Same read-out and setting: the result for `Cc1ccn2nc(S(=O)(=O)Nc3c(F)cccc3F)nc2n1` reads “inactive”. On to `COP(=O)(OC)OC(Br)C(Cl)(Cl)Br` (configuration not stated), for which the AC50 was 14.6 µM (active).

For the next test, the target named is rat Acetylcholinesterase (AChE), Ache (gene 83817) (UniProt P37136). Put plainly: NVS_ENZ_rAChE: NovaScreen (NVS) Enzymatic Assay for rat Acetylcholinesterase (AChE) (AID 2283233). Summed up:
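Compounds first screened at 25 uM in duplicate, then those passing threshold tested in concentration series up to 50 uM, against AChE from rat brain membranes. Enzyme activity read by absorbance at 0.33 h; inhibition scored versus DMSO.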
As for `S=C1NCCN1`, the AC50 is 14.3 µM (active). With `O=[N+]([O-])c1cc(C(F)(F)F)c(Cl)c([N+](=O)[O-])c1Nc1ncc(C(F)(F)F)cc1Cl`, the compound was classed as inactive.

With `COP(=O)(OC)SCn1c(=O)oc2cc(Cl)cnc21`, the AC50 is 2.11 µM (active). Take `CNC(=O)Oc1cccc2c1OC(C)(C)O2`: the AC50 was 0.797 µM (active).

In the case of `CC(=NC#N)N(C)Cc1ccc(Cl)nc1`, the compound was classed as inactive. On to `CCOC(=O)CC(SP(=O)(OC)OC)C(=O)OCC` (configuration not stated), for which the AC50 is 0.917 µM (active). On to `CCOP(=S)(OCC)OC(Cl)C(Cl)(Cl)Cl` (configuration not stated), for which the AC50 was 4.06 µM (active).

As to `COP(=O)(OC)OC(Br)C(Cl)(Cl)Br` (configuration not stated), the AC50 is 1.01 µM (active). Turning to `CNC(=O)ON=C(SC)C(=O)N(C)C`, the AC50 is 3.26 µM (active). Take `CCCSP(=O)(OCC)Oc1ccc(Br)cc1Cl` (configuration not stated): the AC50 is 2.32 µM (active).

Regarding `CNC(=O)ON=C(C)SC`, the AC50 is 3.86 µM (active).
